Reference: PubChem BioAssay AID743315 (Broad Institute, 2014)
Entries with a potency or affinity are not part of this list. The source made the active and inactive calls.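 The calls were made as follows: active = cell killing, with a fitted active concentration at or below twice the top valid dose tested; inconclusive = flat curve with moderate cell loss, or an unreliable fit; inactive = effect in the rising direction, plus the rest.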

Assay: HEK293T cell cytotoxicity, dose response, cytotoxicity control, plate reader, dry powder, set 10 (AID 743315)
Details: HEK293T viability, CellTiter-Glo ATP luminescence, 72 h; series mostly up to 26 µM

| Compound | outcome |
| --- | --- |
| Cc1ccc(C(C)C)c(OCCn2c(=S)[nH]c3c(F)cccc32)c1 | inactive |
| Cc1ccc(OCCn2cnc3ccccc32)cc1 | inactive |
| Cc1ccc(C(C)C)c(OCCn2c(=S)[nH]c3ccc(F)cc32)c1 | inactive |
| Cc1cccc(OCCn2c(=S)[nH]c3ccc(C(F)(F)F)cc32)c1 | inactive |
| Cc1cccc(OCCn2c(=S)[nH]c3cc(C(F)(F)F)ccc32)c1 | inactive |
| Cc1cccc(OCCn2c(=S)[nH]c3ccccc32)c1C | inactive |
| Fc1ccc(OCCn2c(=S)[nH]c3ccccc32)cc1 | inactive |
| COCc1nc2ccccc2n1CCOc1ccc(C(C)(C)C)cc1 | inactive |
| Cc1ccc(C(C)C)c(OCCn2c(=S)[nH]c3ccccc32)c1 | inactive |
| Cc1ccccc1OCCn1c(=S)[nH]c2ccccc21 | inactive |
| Cc1ccc(OCCn2c(=S)[nH]c3ccccc32)c(C)c1 | inactive |
| Cc1ccc(C(C)C)c(OCCn2c(=S)[nH]c3c(Cl)cccc32)c1 | inactive |
| Fc1cccc(OCCn2c(=S)[nH]c3ccccc32)c1 | inactive |
| Cc1ccc(C)c(OCCn2c(=S)[nH]c3ccccc32)c1 | inactive |
| Cc1cccc2[nH]c(=S)n(CCOc3ccccc3)c12 | inactive |
| CC(C)(C)c1ccccc1OCCn1c(=S)[nH]c2ccccc21 | inactive |
| O=c1[nH]c2ccccc2n1CCOc1ccccc1 | inactive |
| Fc1ccccc1OCCn1c(=S)[nH]c2ccccc21 | inactive |
| Cc1ccc(C(C)C)c(OCCn2c(=S)[nH]c3ccc(Cl)cc32)c1 | inactive |
| CC(C)(C)c1ccc(OCCn2c(=S)[nH]c3ccccc32)cc1 | inactive |
| Cc1ccc(C(C)C)c(OCCn2c(=S)[nH]c3c(C)cccc32)c1 | inactive |
| Cc1ccc(C(C)C)c(OCCn2c(=S)[nH]c3cccc(Cl)c32)c1 | inactive |
| Cc1ccc(C(C)C)c(OCCn2c(=S)[nH]c3cc(F)ccc32)c1 | inactive |
| Cc1cccc(OCCn2c(=S)[nH]c3ccccc32)c1 | inactive |
